# IL-1B inflam inh: inhibitors of inflammasome signaling (IL-1 beta secretion); THP-1 LPS/ATP IL-1B secretion, AlphaLISA, 16 h; hits give low values; activity change, % at 57.5 µM; 360,000 tested, 4.7% active; AID 743279; in the data active means activity change below about -50%; inconclusive means mostly about -30% to -49%
#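 THP-1 cells pretreated 1 hr with compounds (up to 57.5 uM final), then stimulated with LPS (250 ng/mL final) plus ATP (1.25 mM final); secreted IL-1B measured by AlphaLISA after 16 hr, decreased signal indicating inhibition.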
# DT40 TDP1 no CPT: qHTS for Inhibitors of human tyrosyl-DNA phosphodiesterase 1 (TDP1): qHTS in cells in absence of CPT. 420,000 tested, 15% active. Potency, µM (series often up to 46.2 µM), for inactives: at the top dose activity change, negative = growth inhibition, most hits filed as inhibitors. DT40 Tdp1-/- hTDP1 cells, no CPT, ATP luminescence, 48 h. AID 686978, 2013; further: potency means the concentration at half of the fitted maximal effect; nearly all actives have a fitted effect of over 55% in size
#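 Compound effects on proliferation are scored in DT40 Tdp1-/-;hTDP1 cells in the absence of CPT. ATP levels (CellTiter-Glo luminescence) are recorded after a ≥48 hr, 37 °C incubation.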
# TDP1 cell CPT: growth inhibition of DT40 Tdp1-/-;hTDP1 cells with camptothecin (screen for TDP1 inhibitors); 420,000 tested, 12% active; Potency, µM (top dose mostly 46.2 µM), without a hit: at the top dose activity change, negative = growth inhibition, usual class: inhibitors; chicken DT40 Tdp1-/-;hTDP1 cells + 20 nM CPT, ATP luminescence, 48 h; further: potency means the concentration at half of the fitted maximal effect; nearly all actives have a fitted effect of over 55% in size
#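 Chicken DT40 Tdp1-/- cells stably complemented with human TDP1 were seeded at 400 cells/well in medium containing 20 nM camptothecin, exposed to pin-transferred compounds, and grown at 37 °C for at least 48 hr. Viability was read as ATP luminescence.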
# Gal4-VP16 FLuc: inhibits Gal4-VP16 luciferase reporter, ROR gamma counter-screen; Potency, µM (titrated, usually from 53.6 µM), without a hit: at the top dose activity, negative = inhibition, most hits filed as inhibitors; AID 2546; Drosophila S2 Gal4-VP16 UAS-luciferase, luminescence, 20 h; 310,000 tested, 3.5% active;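 further: Gal4-VP16 expression switched on by copper sulfate through the metallothionein promoter; potency means the concentration at half of the fitted maximal effect; nearly all actives have a fitted effect of over 50% in size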
# LDHA block: inhibitors of human lactate dehydrogenase A | P00338 | purified LDHA, NADH/diaphorase-resazurin fluorescence; hits give low values | activity change, % (values are at about 110 or 230 µM) | 480,000 tested, 0.15% active | AID 1347041; in the data active means activity change below about -30%; inconclusive means mostly about -25% to -30%;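 further: plate controls were DMSO wells for no effect and wells without enzyme for full effect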
#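 Human LDH5 at 2 nM final in Tris HCl pH 7.4 with 0.06 mM NADH and 0.2 mM pyruvate, reacted 5 minutes at room temperature. Remaining NADH coupled via diaphorase/resazurin; resorufin fluorescence read at 0 and 20 minutes, normalized to enzyme-free and DMSO wells.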
# RORg inh: ROR gamma (mouse) transcription inhibition; Potency, µM (top dose mostly 53.6 µM), without a hit: top-dose activity change, negative = inhibition, most hits filed as inhibitors; 310,000 tested, 5.4% active; Drosophila S2 Gal4-RORgamma UAS-luciferase reporter, 20 h; P51450; AID 2551; further: potency means the concentration at half of the fitted maximal effect; nearly all actives have a fitted effect of over 60% in size
# Target sequence (P51450 whole entry, looked up, the tested form may be a part): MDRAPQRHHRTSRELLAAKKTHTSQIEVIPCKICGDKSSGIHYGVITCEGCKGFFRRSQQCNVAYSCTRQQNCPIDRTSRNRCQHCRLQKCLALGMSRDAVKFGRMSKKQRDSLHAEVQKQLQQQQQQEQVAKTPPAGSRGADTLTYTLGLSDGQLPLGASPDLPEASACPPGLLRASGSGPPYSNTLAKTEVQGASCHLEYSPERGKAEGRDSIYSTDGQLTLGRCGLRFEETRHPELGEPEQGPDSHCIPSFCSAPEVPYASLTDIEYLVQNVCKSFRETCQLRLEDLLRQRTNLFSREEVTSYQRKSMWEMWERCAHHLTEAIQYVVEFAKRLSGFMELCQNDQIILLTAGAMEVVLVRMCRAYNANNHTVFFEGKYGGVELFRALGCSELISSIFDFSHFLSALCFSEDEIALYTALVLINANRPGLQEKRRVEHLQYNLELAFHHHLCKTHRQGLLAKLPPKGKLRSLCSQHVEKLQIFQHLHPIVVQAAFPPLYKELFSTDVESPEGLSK
#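 Schneider cells (Drosophila), stable Gal4 DBD–ROR gamma + UAS-luc; 1 hr cmpd preincubation; Cu2+ induction 700 uM final; 20 hr ambient; luminescence.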
# Starred values were filed as active, the others as inactive; ? = inconclusive; . = no result given; [ ] = remark or other dose. Only some compounds are listed: those with a hit (about 18% of all), similar ones and a draw of the others. Unless noted, the call rests on the fitted dose curve; in most records, active means well fitted curve in the direction sought with a large enough effect; inconclusive means small, poorly fitted or top-dose-only effect, or another doubt; inactive means no such curve, though single readings can be large; an effect the other way counts as inactive or inconclusive. Unless noted, on the % scale 0 is the no-effect control and ±100 the full control effect.
SMILES,IL-1B inflam inh,DT40 TDP1 no CPT,TDP1 cell CPT,Gal4-VP16 FLuc,LDHA block,RORg inh
CCN(C(=O)CN1C(=O)S/C(=C\c2ccc(F)cc2)C1=O)C1CCS(=O)(=O)C1 (stereo not drawn),-16,?,?,29%,-1,?
Cc1ccccc1OCC(=O)NNC(=O)C1CCN(c2ncnc3sc(C)c(C)c23)CC1,7,26µM*,23µM*,.,-6,.
NC(=O)N/N=C/c1ccc(-c2ccc([N+](=O)[O-])cc2)o1,-20,?,13%,-20%,-4,-10%
COc1cccc(OCc2cc(C(=O)N3CCN(c4ccccc4O)CC3)no2)c1,0,13µM*,16µM*,?,-6,12%
NC(COCc1ccccc1)c1csc(Nc2nccc(C(F)(F)F)n2)n1 (stereo not drawn),0,?,?,.,-1,.
Oc1ccc(CNc2ccccc2)c2cccnc12,9,2.6µM*,3.7µM*,0.79µM*,18,16µM*
COc1cccc(OS(=O)(=O)c2ccc3c(c2)CCCC3)c1,.,.,.,.,3,.
CCCS(=O)(=O)c1cnc(C2COc3ccccc3O2)nc1N (stereo not drawn),-27,16µM*,?,1.3µM*,-11,0.63µM*
Nc1nc(-c2cccs2)c(NC(=O)c2ccccc2)s1,-95*,18µM*,16µM*,?,2,5%[10 µM]
CCOc1ccccc1OCc1nn2c(COc3ccccc3)nnc2s1,-5,13µM*,16µM*,-3%,-4,22%
CC(C(=O)c1c[nH]c2ccccc12)N1CCC(C(N)=O)CC1 (stereo not drawn),.,.,.,.,8,.
O=C(CN1C(=O)NC2(CCOc3ccccc32)C1=O)NCCc1c[nH]c2ccccc12 (stereo not drawn),.,.,.,.,0,.
Cc1cc(=O)[nH]c(SCC(=O)Nc2cccc(C(F)(F)F)c2)n1,26,?,?,?,-5,-5%
CCOc1ccccc1N(CC(=O)NCC1CCCO1)C(=O)CCC(=O)Nc1ccccn1 (stereo not drawn),-1,0%,-4%,-18%,-1,35µM*
COc1cc(C#N)ccc1OCc1cc(C#N)ccc1F,.,.,.,.,3,.
O=C(CSc1ncccn1)c1ccc2c(c1)OCCO2,.,.,.,.,2,.
Cc1ccc(C)c(OCC(O)Cn2nc(C)c3ccccc3c2=O)c1 (stereo not drawn),.,.,.,.,3,.
Cc1ccc2nc3c(cc(C(=O)NCCN4CCOCC4)c(=N)n3CCCN3CCOCC3)c(=O)n2c1,-8,-14%,-7%,0%,-5,0%
COc1cc(Br)cc2cc(-c3nc(-c4ccc(C(F)(F)F)cc4)no3)c(=O)oc12,.,.,.,.,-3,.
Cc1ccc(Oc2ccccc2NC(=O)CC(C)(C)CC(=O)O)cc1,.,.,.,.,7,.
CCc1cc2c(cc3c(=O)n(CCCC(=O)NCc4ccccc4Cl)nc(CC)n32)s1,.,23µM*,?,.,-2,.
CCOC(=O)N1CCN(c2c(F)cc3[nH]c(=S)[nH]c3c2Br)CC1,27,18µM*,?,-2%,-10,?
O=C(Cn1cnc2c(OCc3ccccc3)ncnc21)NCc1ccc2[nH]ccc2c1,7,16µM*,?,.,-13,.
Cc1nc2c(cnn2-c2ccccc2Cl)c(=O)n1-c1ccc(C(C)C)cc1,17,21µM*,?,-3%,-2,26%
CCCCn1nnnc1C(c1cc2ccccc2o1)N1CCN(C/C=C/c2ccccc2)CC1 (stereo not drawn),-11,16µM*,21µM*,.,-1,.
SMILES,IL-1B inflam inh,DT40 TDP1 no CPT,TDP1 cell CPT,Gal4-VP16 FLuc,LDHA block,RORg inh
Cc1cc(O)ccc1NC(=S)NC(=O)c1cncc(Br)c1,15,16µM*,15µM*,0.56µM*,-1,0.79µM*
CCCC(=O)NNC(=S)NC1CC1,.,.,.,.,4,.
Cc1onc(-c2ccccc2Cl)c1C(=O)Nc1ccccc1C(N)=O,37,?,?,-9%,-10,14%
CCC(C)[C@@H](NC(=O)NCc1ccc(C)cc1)C(=O)OC (stereo partly drawn),.,.,.,.,5,.
NC1(c2ccc(-c3nc4ccn5c(=O)[nH]nc5c4cc3-c3ccccc3)cc2)CCC1,.,0.6µM*,0.38µM*,.,7,.
CN(C)c1cccc(-c2cc(N3CCC(C(N)=O)CC3)ncn2)c1,.,.,.,.,3,.
COc1ccc(C(=O)c2sc(Nc3ccccc3)c(C(=O)Nc3ccc(OC)c(OC)c3)c2N)cc1,-5,16µM*,26µM*,-89%,-10,?
CCCCn1c(=O)n(CC(=O)NC(C)C(C)C)c(=O)c2c1ncn2Cc1ccco1 (stereo not drawn),.,.,.,.,0,.
Cc1cccc(COC[C@H](CC(C)C)N2CCN(C(=O)c3ccc(C(C)(C)C)cc3)CCC2=O)c1,-70*,?,?,.,1,.
Cc1cccc(N2CCN(C(=O)c3ccccn3)CC2C)c1 (stereo not drawn),5,-18%,?,15%,0,14%
C/C=C/C1=CC(=O)C[C@H](c2ccc(Cl)cc2)C1,-82*,?,?,.,1,.
COc1ccc(-c2csc(N3C(=O)CNC3=S)n2)cc1,-21,1%,0%,?,-6,?
Cc1cc(C(=O)N2CCN(c3cccc(Cl)c3)CC2)c(C)o1,-2,16µM*,18µM*,9%,3,-35%
COc1ccc2ncc3c(-c4ccccc4)nn(-c4ccc(C)c(C)c4)c3c2c1,.,9.2µM*,12µM*,.,-4,.
CC(=O)Nc1ccc(-c2ccnc3c2CC(C)(C(=O)NCCc2ccccc2)O3)cc1 (stereo not drawn),-17,-16%,?,.,-6,.
COc1ccc(CNC(=O)c2cccc3ccccc23)cc1,.,.,.,.,-4,.
CCn1cc(CN2CCN(Cc3ccsc3)C(CCO)C2)cn1 (stereo not drawn),?,15%,-2%,0%,-1,9%
CNC(=S)c1ccc(N(C)C)cc1,.,.,.,.,-5,.
Clc1cccc(Cc2c(-c3ccccc3)nc3ccc(Cl)cn23)c1,53,?,?,.,-2,.
N#C/C(=C(/O)CCl)c1nc2ccccc2[nH]1,-95*,5.2µM*,2.6µM*,10µM*,0,5µM*
Cc1cccc(-n2c(SCC(=O)N3CC(=O)Nc4ccccc43)nc3ccccc3c2=O)c1C,-62*,18µM*,?,0%,-3,?
